This is an account of results in PubChem BioAssay (Tox21).

Inconclusive results are not listed. A number with no mark means an inactive call. The source made the active and inactive calls. The call rests on the fitted dose curve; in most records, active means well fitted inhibition curve with a large enough effect in the repeat runs; inconclusive means weak or mixed curves; inactive means no such curve, though single readings can be large or run the other way.
On the % scale 0 is the no-effect control and ±100 the full control effect; potency means the concentration at half of the fitted maximal effect.

The test can be described thus: qHTS assay to identify small molecule antagonists of the estrogen related receptor (ERR) signaling pathway from Tox21 library (AID 1224848). Further: nearly all actives have a fitted effect of over 50% in size. To be noted: ERR reporter cell line, luciferase antagonist mode, 18 h; series mostly up to 92.4 µM; activity, negative = inhibition: at the top concentration. From the text:
U.S. Tox21 Program National Center for Advancing Translational Sciences [NCATS] NIH Chemical Genomics Center [NCGC] U.S. Environmental Protection Agency [EPA] National Institutes of Environmental Health Sciences [NIEHS] National Toxicology Program [NTP] U.S. Food and Drug Administration [FDA] Tox21 Assay Overview: Estrogen related receptors (ERRs), the first orphan nuclear receptors discovered, play an important role in the control of cellular energy metabolism. ERRs are required for high-energy production in response to the environmental challenges. ERR-alpha was also identified as an adverse marker for breast cancer progression; ERR-alpha-positive tumors have a poor prognosis. To screen and to identify environmental compounds that perturb the ERR signaling pathways could provide valuable information for potential therapeutic or preventive measures in the treatment of metabolic disease. For identifying ERR antagonists, ERR cell line (provided by NTP) has been used to screen Tox21 10K library.
Tox21 Assay Protocol Summary: The ERR cells were dispensed at 2,000 cells/5 ul/well in 1536-well white plates using a Multidrop dispenser. After the assay plates were incubated at a 37 C/5% CO2 incubator for 6 hours, 23 nL of compounds dissolved in DMSO, positive and negative controls or DMSO only was transferred to the assay plate by a pin tool. The plates were incubated at 37 C for 18 hours. 4 ul/well of One-Glo reagent was added into the assay plates using a Flying Reagent Dispenser. After 30-minute incubation at room temperature, the luminescence intensity in the plates was measured using a ViewLux plate reader.
(In qHTS, concentration-response curves come from the screen itself.)
Consider `C[N+](=O)[O-]`, for which the “activity, negative = inhibition” value was 8.38%.

For `C=CCC1=C(C)[C@@H](OC(=O)[C@@H]2[C@@H](C=C(C)C)C2(C)C)CC1=O`, the Potency is 21.7 µM (active).

As to `CNNC`, the “activity, negative = inhibition” value is 8.25%.

`O=NN1CCN(N=O)CC1`: the “activity, negative = inhibition” value was 5.78%.

Turning to `CC(C)(C)OC(=O)c1ncn2c1[C@@H]1CCCN1C(=O)c1c(Br)cccc1-2`, the Potency is 23.7 µM (active).

As to `ClCCOCOCCCl`, the “activity, negative = inhibition” value is -2.2%.

In the case of `CC1(C(=O)Nc2ccc(O)c(Cl)c2Cl)CCCCC1`, the Potency is 61.1 µM (active).

Regarding `Cc1ncc2n1-c1ccc(Cl)cc1C(c1ccccc1F)=NC2`, the “activity, negative = inhibition” value is 18.9% [at 42.5 µM].

`N#CC(CCc1ccc(Cl)cc1)(Cn1cncn1)c1ccccc1` (stereo not given): the Potency was 17.2 µM (active).

As to `Cc1cc(C)c(C(=O)P(=O)(C(=O)c2c(C)cc(C)cc2C)c2ccccc2)c(C)c1`, the “activity, negative = inhibition” value is -18.1%.

As for `CS(=O)(=O)c1cc(C(F)(F)F)ccc1C(=O)c1cnoc1C1CC1`, the “activity, negative = inhibition” value was 12.6%.

Turning to `CCS(=O)(=O)C(C)(C)S(=O)(=O)CC`, the “activity, negative = inhibition” value was 6.7% [at 42.5 µM].

Turning to `CC(=O)C(Cl)Cl`, the “activity, negative = inhibition” value is 7.28%.

Consider `CCC#N`, for which the “activity, negative = inhibition” value is -0.187%.

As for `CC(C)(C)NCC(O)c1cc(Cl)c(N)c(Cl)c1` (stereo not given), the “activity, negative = inhibition” value is 10.3% [at 42.5 µM].

For `CC1CCCCC1NC(=O)Nc1ccccc1` (stereo not given), the “activity, negative = inhibition” value was 6.12%.

`C[C@H]1CCC[C@H](O)CCCCCc2cc(O)cc(O)c2C(=O)O1`: the Potency was 54.9 µM (active).

Take `CCOC(=O)CP(=O)(OCC)OCC`: the “activity, negative = inhibition” value was 5.29%.

As for `CNC(=O)N(C)c1nc2ccccc2s1`, the “activity, negative = inhibition” value was 148%.

As for `CC1CCC(=O)O1` (stereo not given), the “activity, negative = inhibition” value is -10.2%.

In the case of `COCC(=O)N(c1c(C)cccc1C)N1CCOC1=O`, the “activity, negative = inhibition” value is 2.48%.

Consider `CCC(Cl)[N+](=O)[O-]` (stereo not given), for which the “activity, negative = inhibition” value is -10.4%.

As to `CC1=C(C(=O)O)N2C(=O)[C@@H](N)[C@H]2SC1`, the activity, negative = inhibition was 6% [at 19 µM].

For `CC(Cl)(Cl)[N+](=O)[O-]`, the “activity, negative = inhibition” value was 2.94%.

With `CC1(C)C(=O)NC(=O)NC1=O`, the “activity, negative = inhibition” value was -1.14%.

For `COc1cccc2c1cc([N+](=O)[O-])c1c(C(=O)O)cc3c(c12)OCO3`, the Potency is 4.86 µM (active).

Take `CCOC(=O)NC(=S)Nc1ccccc1NC(=S)NC(=O)OCC`: the “activity, negative = inhibition” value was 18.4%.

`COP(=S)(OC)Oc1c(Cl)cc(C)cc1Cl`: the “activity, negative = inhibition” value was 3.76%.

For the molecule `CN(C)CCc1ccc(O)cc1`, the “activity, negative = inhibition” value is 8.01% [at 42.5 µM].

Turning to `CC(C)CC(N(C)C)C1(c2ccc(Cl)cc2)CCC1` (stereo not given), the “activity, negative = inhibition” value was 3.01% [at 42.5 µM].

For `O=CNC(N1CCN(C(NC=O)C(Cl)(Cl)Cl)CC1)C(Cl)(Cl)Cl` (stereo not given), the “activity, negative = inhibition” value was -1.75%.

Turning to `C=C(C)CN(CC)c1c([N+](=O)[O-])cc(C(F)(F)F)cc1[N+](=O)[O-]`, the “activity, negative = inhibition” value is 2.88%.

Regarding `N#Cc1c(Cl)cccc1Cl`, the “activity, negative = inhibition” value was 8.85%.

For `N#CCNCC#N`, the “activity, negative = inhibition” value is 2.2%.

For the molecule `CCNc1nc(NC(C)C)nc(OC)n1`, the “activity, negative = inhibition” value is -1.31%.

In the case of `C1CCC(C2CCCCC2)CC1`, the “activity, negative = inhibition” value is -8.33%.

Consider `CC1(C)COP(Oc2ccccc2)OC1`, for which the “activity, negative = inhibition” value is 9.94%.

Regarding `Fc1ccc(C2(Cn3cncn3)OC2c2ccccc2Cl)cc1` (stereo not given), the Potency is 48.6 µM (active).

`CCCCOC(=O)[C@@H](C)Oc1ccc(Oc2ccc(C#N)cc2F)cc1`: the “activity, negative = inhibition” value is -5.94%.

As for `CCOC(=O)C1(c2ccccc2)CCN(CCc2ccc(N)cc2)CC1`, the “activity, negative = inhibition” value is -20.8% [at 42.5 µM].
